Of roughly 7,900 targets only a part is listed; those with a hit were picked by preference. About 0.6% of all pairs of compound and target were hits. A number with no mark means an inactive call.

Sequence of UniProt Q6VEQ5 (Q6VEQ5 whole entry, looked up): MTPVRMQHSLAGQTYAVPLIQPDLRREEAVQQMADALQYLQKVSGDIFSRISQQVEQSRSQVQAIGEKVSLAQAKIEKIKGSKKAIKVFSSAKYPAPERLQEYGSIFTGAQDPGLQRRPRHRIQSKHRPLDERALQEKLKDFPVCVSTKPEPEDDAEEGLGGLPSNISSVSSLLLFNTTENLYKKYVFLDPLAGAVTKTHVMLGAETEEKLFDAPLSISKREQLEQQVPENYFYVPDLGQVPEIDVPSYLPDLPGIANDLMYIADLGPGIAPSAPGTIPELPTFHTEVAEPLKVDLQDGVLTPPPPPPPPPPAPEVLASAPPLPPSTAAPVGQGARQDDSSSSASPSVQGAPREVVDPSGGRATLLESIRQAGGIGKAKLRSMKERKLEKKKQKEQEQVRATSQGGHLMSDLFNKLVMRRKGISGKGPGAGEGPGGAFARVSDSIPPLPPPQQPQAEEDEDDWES
Sequence of UniProt A6NHL2 (A6NHL2 whole entry, looked up): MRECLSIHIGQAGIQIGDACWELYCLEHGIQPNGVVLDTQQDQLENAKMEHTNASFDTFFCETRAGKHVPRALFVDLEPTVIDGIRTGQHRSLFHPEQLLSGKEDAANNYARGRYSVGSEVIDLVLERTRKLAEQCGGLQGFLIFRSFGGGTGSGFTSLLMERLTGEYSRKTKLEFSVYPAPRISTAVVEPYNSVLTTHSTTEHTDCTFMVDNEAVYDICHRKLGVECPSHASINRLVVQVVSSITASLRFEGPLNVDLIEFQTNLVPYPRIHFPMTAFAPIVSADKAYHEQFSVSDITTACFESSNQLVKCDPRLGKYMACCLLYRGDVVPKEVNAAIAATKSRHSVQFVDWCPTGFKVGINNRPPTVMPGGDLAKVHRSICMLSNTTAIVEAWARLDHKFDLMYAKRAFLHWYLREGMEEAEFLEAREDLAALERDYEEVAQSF
Sequence of UniProt Q5U3C3 (Q5U3C3 whole entry, looked up): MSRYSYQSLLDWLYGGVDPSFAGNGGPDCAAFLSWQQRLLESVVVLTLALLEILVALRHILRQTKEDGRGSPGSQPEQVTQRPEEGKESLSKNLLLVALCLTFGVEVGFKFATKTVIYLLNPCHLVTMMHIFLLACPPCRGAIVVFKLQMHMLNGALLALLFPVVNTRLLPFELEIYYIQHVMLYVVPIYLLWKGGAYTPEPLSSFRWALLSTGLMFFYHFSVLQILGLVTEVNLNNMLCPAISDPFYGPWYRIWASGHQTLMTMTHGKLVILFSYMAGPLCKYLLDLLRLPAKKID
Sequence of UniProt Q9UID3 (Q9UID3 whole entry, looked up): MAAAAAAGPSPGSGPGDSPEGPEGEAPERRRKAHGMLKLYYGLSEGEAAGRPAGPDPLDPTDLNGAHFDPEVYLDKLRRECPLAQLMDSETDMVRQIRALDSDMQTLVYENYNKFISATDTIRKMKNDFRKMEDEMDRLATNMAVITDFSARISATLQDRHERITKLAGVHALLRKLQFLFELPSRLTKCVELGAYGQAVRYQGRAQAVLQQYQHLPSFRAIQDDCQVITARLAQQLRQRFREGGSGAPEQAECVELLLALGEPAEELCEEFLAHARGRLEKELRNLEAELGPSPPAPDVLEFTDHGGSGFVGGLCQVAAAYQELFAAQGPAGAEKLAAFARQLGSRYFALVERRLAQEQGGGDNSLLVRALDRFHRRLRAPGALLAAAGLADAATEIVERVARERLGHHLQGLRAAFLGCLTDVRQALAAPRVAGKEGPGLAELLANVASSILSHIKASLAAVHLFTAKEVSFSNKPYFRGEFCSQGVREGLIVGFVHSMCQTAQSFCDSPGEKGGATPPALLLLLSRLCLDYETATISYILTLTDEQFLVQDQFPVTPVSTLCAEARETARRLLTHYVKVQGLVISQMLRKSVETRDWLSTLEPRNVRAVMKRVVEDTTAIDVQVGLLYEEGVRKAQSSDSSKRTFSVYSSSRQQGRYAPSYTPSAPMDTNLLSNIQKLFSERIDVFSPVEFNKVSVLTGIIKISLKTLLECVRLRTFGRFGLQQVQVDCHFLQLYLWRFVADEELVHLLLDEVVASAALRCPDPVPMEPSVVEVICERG
Sequence of UniProt Q9NX01 (Q9NX01 whole entry, looked up): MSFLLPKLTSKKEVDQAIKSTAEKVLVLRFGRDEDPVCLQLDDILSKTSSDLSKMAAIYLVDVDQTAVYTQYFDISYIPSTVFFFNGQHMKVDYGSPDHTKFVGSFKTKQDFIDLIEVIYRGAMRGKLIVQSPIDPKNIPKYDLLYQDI
Sequence of UniProt Q7Z7N9 (Q7Z7N9 whole entry, looked up): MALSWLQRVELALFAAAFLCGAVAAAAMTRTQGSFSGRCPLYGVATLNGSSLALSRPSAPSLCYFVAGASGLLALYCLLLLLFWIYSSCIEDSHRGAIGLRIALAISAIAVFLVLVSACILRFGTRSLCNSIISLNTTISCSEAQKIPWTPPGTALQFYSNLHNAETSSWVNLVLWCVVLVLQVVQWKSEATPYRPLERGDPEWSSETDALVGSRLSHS
Sequence of UniProt Q9HCN3 (Q9HCN3 whole entry, looked up): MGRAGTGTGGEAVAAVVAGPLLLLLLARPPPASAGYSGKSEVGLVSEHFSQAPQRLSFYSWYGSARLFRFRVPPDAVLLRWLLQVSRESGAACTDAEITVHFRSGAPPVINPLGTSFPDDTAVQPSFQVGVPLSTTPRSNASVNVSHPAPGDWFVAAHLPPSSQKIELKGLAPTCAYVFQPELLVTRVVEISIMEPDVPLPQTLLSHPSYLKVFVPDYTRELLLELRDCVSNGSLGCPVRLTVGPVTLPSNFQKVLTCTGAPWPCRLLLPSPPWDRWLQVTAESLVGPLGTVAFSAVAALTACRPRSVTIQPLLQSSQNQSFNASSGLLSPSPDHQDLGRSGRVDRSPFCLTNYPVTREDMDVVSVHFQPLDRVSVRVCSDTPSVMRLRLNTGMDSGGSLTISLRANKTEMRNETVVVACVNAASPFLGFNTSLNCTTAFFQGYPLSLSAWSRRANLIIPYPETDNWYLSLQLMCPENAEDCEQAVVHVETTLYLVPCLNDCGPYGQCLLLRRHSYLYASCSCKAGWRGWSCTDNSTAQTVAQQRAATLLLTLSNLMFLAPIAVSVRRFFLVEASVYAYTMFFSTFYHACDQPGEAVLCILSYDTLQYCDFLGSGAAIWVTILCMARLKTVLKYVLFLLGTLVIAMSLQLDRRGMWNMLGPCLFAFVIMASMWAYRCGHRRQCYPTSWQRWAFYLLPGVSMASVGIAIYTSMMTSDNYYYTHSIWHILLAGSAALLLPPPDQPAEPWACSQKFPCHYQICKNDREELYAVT
Sequence of UniProt Q5TAX3 (Q5TAX3 whole entry, looked up): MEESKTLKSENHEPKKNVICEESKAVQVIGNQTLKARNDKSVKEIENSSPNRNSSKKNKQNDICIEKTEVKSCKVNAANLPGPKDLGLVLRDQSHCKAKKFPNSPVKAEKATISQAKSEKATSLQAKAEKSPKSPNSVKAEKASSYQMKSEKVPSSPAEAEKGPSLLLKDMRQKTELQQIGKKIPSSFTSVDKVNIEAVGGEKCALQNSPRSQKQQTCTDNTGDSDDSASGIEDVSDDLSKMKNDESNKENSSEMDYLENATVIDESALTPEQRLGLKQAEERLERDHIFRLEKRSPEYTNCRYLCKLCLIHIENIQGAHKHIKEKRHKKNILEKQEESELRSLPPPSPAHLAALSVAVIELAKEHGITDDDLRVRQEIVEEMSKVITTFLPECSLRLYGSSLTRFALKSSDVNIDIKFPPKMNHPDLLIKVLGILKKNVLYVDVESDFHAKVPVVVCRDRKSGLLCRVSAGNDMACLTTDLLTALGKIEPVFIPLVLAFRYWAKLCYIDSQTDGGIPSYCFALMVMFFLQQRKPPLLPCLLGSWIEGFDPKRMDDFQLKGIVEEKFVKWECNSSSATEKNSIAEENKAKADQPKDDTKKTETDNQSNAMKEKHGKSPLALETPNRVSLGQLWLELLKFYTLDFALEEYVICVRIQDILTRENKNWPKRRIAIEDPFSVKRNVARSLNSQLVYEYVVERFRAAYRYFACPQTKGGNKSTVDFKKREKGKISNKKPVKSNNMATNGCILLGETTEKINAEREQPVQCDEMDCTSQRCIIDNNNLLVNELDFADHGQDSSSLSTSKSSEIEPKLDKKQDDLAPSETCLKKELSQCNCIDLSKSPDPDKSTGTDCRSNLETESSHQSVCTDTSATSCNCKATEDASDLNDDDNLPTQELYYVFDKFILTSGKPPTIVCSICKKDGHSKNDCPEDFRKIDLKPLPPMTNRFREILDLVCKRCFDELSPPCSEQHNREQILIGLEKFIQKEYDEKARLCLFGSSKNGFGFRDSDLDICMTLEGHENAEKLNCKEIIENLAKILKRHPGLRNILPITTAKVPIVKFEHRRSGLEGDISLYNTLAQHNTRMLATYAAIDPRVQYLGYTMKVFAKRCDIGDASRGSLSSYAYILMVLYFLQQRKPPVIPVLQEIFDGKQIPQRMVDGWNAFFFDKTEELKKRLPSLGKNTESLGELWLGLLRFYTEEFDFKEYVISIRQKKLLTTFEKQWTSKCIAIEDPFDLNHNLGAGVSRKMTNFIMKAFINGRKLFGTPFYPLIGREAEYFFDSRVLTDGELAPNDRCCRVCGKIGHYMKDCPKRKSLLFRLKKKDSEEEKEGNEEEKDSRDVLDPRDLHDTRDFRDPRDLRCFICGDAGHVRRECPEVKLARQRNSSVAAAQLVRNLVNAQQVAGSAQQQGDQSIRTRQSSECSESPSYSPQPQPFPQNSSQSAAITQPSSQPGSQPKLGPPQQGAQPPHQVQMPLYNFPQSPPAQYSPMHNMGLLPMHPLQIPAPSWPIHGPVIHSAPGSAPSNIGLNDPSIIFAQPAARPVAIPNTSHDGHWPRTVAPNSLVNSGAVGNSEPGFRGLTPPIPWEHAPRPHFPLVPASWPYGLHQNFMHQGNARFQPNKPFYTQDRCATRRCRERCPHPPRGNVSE
Sequence of UniProt P61960 (P61960 whole entry, looked up): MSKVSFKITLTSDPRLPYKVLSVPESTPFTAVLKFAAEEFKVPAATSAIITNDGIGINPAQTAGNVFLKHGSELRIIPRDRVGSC

Compound in the first assay: O=C(CCCCCCC(=O)Nc1ccccc1)NO [vorinostat]
The experiment in a line: log2 fold change, soluble protein after heating vs DMSO (PISA); higher = thermal stabilisation; K562 cells, 10 uM, 30 min; active = over 0.2 and 3.5 SD of the protein, either way, in both replicates (recomputed). In short, it runs like this: (§1)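 K562 cells at 2×10^6 cells/mL were exposed to 10 μM compound for 30 min, then aliquots were heated for 3 min across 48°C-58°C, pooled, and extracted in PBS containing 0.5% NP-40 at 4°C. The supernatant after 21,000xg for 90 min was taken as soluble protein and measured by TMTpro 16plex LC-MS/MS with channel sums equalised. Thermal stability is reported relative to control samples, with values from duplicates. Fold changes are given on a log2 scale.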
As for UBIAD1 (UniProt Q9Y5Z9), the log2 fold change was -0.075.

With TMEM41A (UniProt Q96HV5), the log2 fold change is 0.09.

As to TRIM23 (UniProt P36406), the log2 fold change was 0.06.

On to TXNL4B (UniProt Q9NX01), for which the log2 fold change is 0.02.

With TSPAN13 (UniProt O95857), the log2 fold change was 0.002.

UNC119B (UniProt A6NIH7): the log2 fold change is -0.055.

In the case of TUT4 (UniProt Q5TAX3), the log2 fold change is -0.032.

For the target VKORC1 (UniProt Q9BQB6), the log2 fold change is -0.034.

In the case of UBAP2L (UniProt F8W726), the log2 fold change was -0.033.

For WASH2P (UniProt Q6VEQ5), the log2 fold change was -0.016.

Take TMEM184C (UniProt Q9NVA4): the log2 fold change was 0.08.

As to VWA3B isoform 6 (UniProt Q502W6), the log2 fold change is 0.076.

Consider UBE2J1 (UniProt Q9Y385), for which the log2 fold change is -0.019.

Consider TMEM268 isoform 3 (UniProt Q5VZI3), for which the log2 fold change is 0.162.

Take UFM1 isoform 2 (UniProt P61960): the log2 fold change was -0.057.

Take TMEM106B (UniProt Q9NUM4): the log2 fold change was -0.023.

In the case of UBE2D1 (UniProt P51668), the log2 fold change was 0.164.

Turning to VPS37A (UniProt Q8NEZ2), the log2 fold change is 0.113.

As for XRCC6 (UniProt P12956), the log2 fold change is 0.134.

In the case of UBXN10 (UniProt Q96LJ8), the log2 fold change was 0.136.

Turning to TXNIP (UniProt Q9H3M7), the log2 fold change was 0.018.

With WEE1 (UniProt P30291), the log2 fold change is 0.05.

Consider TRABD (UniProt Q9H4I3), for which the log2 fold change was 0.009.

As to TMEM164 (UniProt Q5U3C3), the log2 fold change is 0.139.

Turning to TRIM44 (UniProt Q96DX7), the log2 fold change is 0.015.

Turning to TUBAL3 (UniProt A6NHL2), the log2 fold change is 0.037.

Regarding TMEM8A (UniProt Q9HCN3), the log2 fold change was -0.077.

Regarding TRIM4 (UniProt Q9C037), the log2 fold change was -0.03.

For the target UXT isoform 2 (UniProt Q9UBK9), the log2 fold change is 0.047.

Turning to TMEM9B (UniProt Q9NQ34), the log2 fold change was 0.051.

Take TMEM219 (UniProt Q86XT9): the log2 fold change is 0.389 (active).

In the case of VPS35L (UniProt Q7Z3J2), the log2 fold change was -0.039.

For VPS13B (UniProt Q7Z7G8), the log2 fold change was 0.041.

Consider TMEM179B (UniProt Q7Z7N9), for which the log2 fold change was -0.156.

For XIAP (UniProt P98170), the log2 fold change was 0.053.

Consider VPS51 (UniProt Q9UID3), for which the log2 fold change was -0.035.

Compound in the next assay: O=C(CCCCCCNC(=O)c1cnc(N(c2ccccc2)c2ccccc2Cl)nc1)NO [citarinostat]
The description is as above. The essentials: as §1
Take UBIAD1 (UniProt Q9Y5Z9): the log2 fold change was -0.301.

For the target TMEM41A (UniProt Q96HV5), the log2 fold change is 0.04.

On to TRIM23 (UniProt P36406), for which the log2 fold change is 0.015.

As for TXNL4B (UniProt Q9NX01), the log2 fold change is 0.029.

For UNC119B (UniProt A6NIH7), the log2 fold change was 0.043.

As to TUT4 (UniProt Q5TAX3), the log2 fold change was -0.161.

As for VKORC1 (UniProt Q9BQB6), the log2 fold change is 0.001.

For the target UBAP2L (UniProt F8W726), the log2 fold change is 0.095.

Consider WASH2P (UniProt Q6VEQ5), for which the log2 fold change is 0.029.

With TMEM184C (UniProt Q9NVA4), the log2 fold change is -0.065.

Regarding VWA3B isoform 6 (UniProt Q502W6), the log2 fold change was -0.128.

For UBE2J1 (UniProt Q9Y385), the log2 fold change was 0.041.

For TMEM268 isoform 3 (UniProt Q5VZI3), the log2 fold change was 0.084.

In the case of UFM1 isoform 2 (UniProt P61960), the log2 fold change is -0.044.

For TMEM106B (UniProt Q9NUM4), the log2 fold change was 0.022.

Regarding UBE2D1 (UniProt P51668), the log2 fold change is 0.062.

Consider XRCC6 (UniProt P12956), for which the log2 fold change was 0.107.

Regarding UBXN10 (UniProt Q96LJ8), the log2 fold change is -0.121.

For the target TXNIP (UniProt Q9H3M7), the log2 fold change is 0.071.

In the case of TRABD (UniProt Q9H4I3), the log2 fold change was -0.014.

As to TMEM164 (UniProt Q5U3C3), the log2 fold change was 0.087.

On to TRIM44 (UniProt Q96DX7), for which the log2 fold change was 0.008.

TUBAL3 (UniProt A6NHL2): the log2 fold change was -0.06.

Consider TMEM8A (UniProt Q9HCN3), for which the log2 fold change was -0.037.

As for TRIM4 (UniProt Q9C037), the log2 fold change is -0.006.

UXT isoform 2 (UniProt Q9UBK9): the log2 fold change is 0.129.

For TMEM9B (UniProt Q9NQ34), the log2 fold change is 0.023.

VPS35L (UniProt Q7Z3J2): the log2 fold change is 0.08.

With VPS13B (UniProt Q7Z7G8), the log2 fold change was 0.018.

TMEM179B (UniProt Q7Z7N9): the log2 fold change is -0.019.

On to XIAP (UniProt P98170), for which the log2 fold change was 0.091.

Turning to VPS51 (UniProt Q9UID3), the log2 fold change is -0.002.

Compound in a further assay: O=C(O)c1ccc2c(c1)nc(Nc1cccc(Cl)c1)c1ccncc12 [silmitasertib]
Described as above. In short, it runs like this: as §1
Take UBIAD1 (UniProt Q9Y5Z9): the log2 fold change is 0.013.

Turning to TMEM41A (UniProt Q96HV5), the log2 fold change was -0.015.

Take TRIM23 (UniProt P36406): the log2 fold change is -0.044.

Consider TXNL4B (UniProt Q9NX01), for which the log2 fold change is 0.118.

For TSPAN13 (UniProt O95857), the log2 fold change was 0.

As for UNC119B (UniProt A6NIH7), the log2 fold change was 0.031.

Turning to TUT4 (UniProt Q5TAX3), the log2 fold change is 0.094.

As for VKORC1 (UniProt Q9BQB6), the log2 fold change is -0.023.

Turning to UBAP2L (UniProt F8W726), the log2 fold change is 0.004.

Take WASH2P (UniProt Q6VEQ5): the log2 fold change was 0.06.

With TMEM184C (UniProt Q9NVA4), the log2 fold change was -0.004.

VWA3B isoform 6 (UniProt Q502W6): the log2 fold change is 0.162.

As for UBE2J1 (UniProt Q9Y385), the log2 fold change is 0.042.

Turning to TMEM268 isoform 3 (UniProt Q5VZI3), the log2 fold change was -0.114.

For the target UFM1 isoform 2 (UniProt P61960), the log2 fold change is -0.025.

In the case of TMEM106B (UniProt Q9NUM4), the log2 fold change is 0.034.

In the case of UBE2D1 (UniProt P51668), the log2 fold change was 0.049.

Consider VPS37A (UniProt Q8NEZ2), for which the log2 fold change was 0.02.

Consider XRCC6 (UniProt P12956), for which the log2 fold change was 0.026.

Regarding UBXN10 (UniProt Q96LJ8), the log2 fold change was -0.006.

Consider TXNIP (UniProt Q9H3M7), for which the log2 fold change was 0.115.

WEE1 (UniProt P30291): the log2 fold change was -0.122.

With TRABD (UniProt Q9H4I3), the log2 fold change was 0.188.

For TMEM164 (UniProt Q5U3C3), the log2 fold change was 0.01.

For the target TRIM44 (UniProt Q96DX7), the log2 fold change was 0.045.

Regarding TUBAL3 (UniProt A6NHL2), the log2 fold change was 0.087.

As for TMEM8A (UniProt Q9HCN3), the log2 fold change was 0.053.

As to TRIM4 (UniProt Q9C037), the log2 fold change is 0.042.

As for UXT isoform 2 (UniProt Q9UBK9), the log2 fold change is -0.033.

Turning to TMEM9B (UniProt Q9NQ34), the log2 fold change was 0.038.

As for VPS35L (UniProt Q7Z3J2), the log2 fold change was 0.111.

As to VPS13B (UniProt Q7Z7G8), the log2 fold change was 0.038.

In the case of TMEM179B (UniProt Q7Z7N9), the log2 fold change is -0.043.

As to XIAP (UniProt P98170), the log2 fold change is -0.029.

For VPS51 (UniProt Q9UID3), the log2 fold change is 0.068.
